Assay results as given in PubChem BioAssay.
Entries with a potency or affinity are not part of this list. Records with an inconclusive call do not appear. The source made the active and inactive calls. How the calls were made is not given here.

Assay: IGROV1 ovarian cancer cell cytotoxicity, dose response, PAX8 inhibitor project, plate reader, dry powder samples (AID 743043);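 further: more negative means fewer viable cells or more cytotoxicity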
Conditions: series mostly up to 35 µM

| Compound | outcome |
| --- | --- |
| C[C@@H]1CN([C@H](C)CO)C(=O)c2cc(NC(=O)Nc3ccc(F)cc3)ccc2O[C@@H](C)CCCCO[C@@H]1CN(C)Cc1ccc2c(c1)OCO2 | inactive |
| Cc1noc(C)c1S(=O)(=O)N(C)C[C@@H]1OCCCC[C@H](C)Oc2ccc(NS(=O)(=O)c3ccc(Cl)cc3)cc2C(=O)N([C@H](C)CO)C[C@@H]1C | inactive |
| C[C@@H]1CCCCO[C@@H](CN(C)C(=O)Nc2cccc3ccccc23)[C@H](C)CN([C@H](C)CO)C(=O)c2cc(NS(=O)(=O)c3ccccc3)ccc2O1 | inactive |
| COc1ccc(NC(=O)Nc2ccc3c(c2)C(=O)N([C@@H](C)CO)C[C@@H](C)[C@@H](CN(C)CC2CCCCC2)OCCCC[C@@H](C)O3)cc1 | inactive |
| C[C@H]1CN([C@@H](C)CO)C(=O)c2cc(NS(=O)(=O)c3ccccc3)ccc2O[C@@H]1CN(C)Cc1ccc(Oc2ccccc2)cc1 | inactive |
| C[C@@H]1CN([C@@H](C)CO)C(=O)Cc2cc(NC(=O)CCC(F)(F)F)ccc2O[C@H]1CN(C)Cc1ccc(-c2ccccc2)cc1 | inactive |
| CCCNC(=O)Nc1ccc2c(c1)OC[C@H](C)N(Cc1ccc(-c3ccccn3)cc1)C[C@@H](C)[C@@H](OC)CN(C)C2=O | inactive |
| O=S(=O)(c1ccccc1F)N1CC[C@@H]2[C@@H](CO)Nc3ccc(C4=CCCCC4)cc3[C@@H]21 | inactive |
| CN1c2ccc(-c3cccc(F)c3)cc2[C@@H]2[C@@H](CCN2C(=O)Cc2ccccc2)[C@@H]1CO | inactive |
| C[C@H](CO)N1C[C@H](C)[C@@H](CN(C)S(=O)(=O)c2ccc(Cl)cc2)OCCCC[C@H](C)Oc2ccc(NS(=O)(=O)c3ccc(Cl)cc3)cc2C1=O | inactive |
| C[C@@H]1CN([C@H](C)CO)C(=O)Cc2cc(NC(=O)Nc3ccc(F)cc3)ccc2O[C@H]1CN(C)Cc1ccc(Cl)c(Cl)c1 | inactive |
| C[C@@H]1CCCCO[C@H](CN(C)Cc2ccc(C(F)(F)F)cc2)[C@H](C)CN([C@H](C)CO)C(=O)c2cc(NS(=O)(=O)c3cccs3)ccc2O1 | inactive |
| O=C(C[C@H]1CC[C@H]2[C@@H](COC[C@@H](O)CN2Cc2ccc(Oc3ccccc3)cc2)O1)N1CCCCC1 | inactive |
| C[C@@H]1CCCCO[C@H](CN(C)Cc2ccc(C(F)(F)F)cc2)[C@H](C)CN([C@@H](C)CO)C(=O)c2cc(NS(=O)(=O)c3cccs3)ccc2O1 | inactive |
| C[C@@H]1CCCCO[C@@H](CN(C)Cc2ccc(C(F)(F)F)cc2)[C@@H](C)CN([C@@H](C)CO)C(=O)c2cc(NS(=O)(=O)c3ccccc3)ccc2O1 | inactive |
| C[C@@H]1CCCCO[C@@H](CN(C)Cc2ccc(C(F)(F)F)cc2)[C@@H](C)CN([C@@H](C)CO)C(=O)c2cc(NS(=O)(=O)c3ccc(F)cc3)ccc2O1 | inactive |
| COc1ccc(NC(=O)Nc2ccc3c(c2)CC(=O)N([C@H](C)CO)C[C@@H](C)[C@@H](CN(C)Cc2ccc(Oc4ccccc4)cc2)O3)cc1 | inactive |
| C[C@@H]1CCCCO[C@H](CN(C)Cc2ccc(Cl)c(Cl)c2)[C@H](C)CN([C@@H](C)CO)C(=O)c2cc(NC(=O)Nc3ccccc3)ccc2O1 | inactive |
| O=C(Nc1ccc(Cl)c(Cl)c1)N[C@@H]1CC[C@H](CCn2cc(C3CCCCC3)nn2)O[C@H]1CO | inactive |
| C[C@@H]1CN([C@H](C)CO)S(=O)(=O)c2ccc(C#CC3CCCC3)cc2O[C@@H]1CN(C)C(=O)Cc1ccncc1 | inactive |
| C[C@@H]1CCCCO[C@H](CN(C)Cc2ccc(C(F)(F)F)cc2)[C@H](C)CN([C@H](C)CO)C(=O)c2cc(NS(=O)(=O)c3ccccc3)ccc2O1 | inactive |
| COc1cccc(S(=O)(=O)N2CC[C@H]3[C@@H](CO)N(C)c4ccc(C#Cc5ccc(F)cc5)cc4[C@H]32)c1 | inactive |

Assay: NIH:OVCAR-3 ovarian cancer cell cytotoxicity, dose response, PAX8 inhibitor project, plate reader, dry powder samples (AID 743044)
Conditions: NIH:OVCAR-3 ovarian cancer cell viability; max activity: at 35 µM, active compounds read low unless noted; series mostly up to 50 µM

| Compound | max activity |
| --- | --- |
| C[C@@H]1CN([C@H](C)CO)C(=O)c2cc(NC(=O)Nc3ccc(F)cc3)ccc2O[C@@H](C)CCCCO[C@@H]1CN(C)Cc1ccc2c(c1)OCO2 | -19.6% [at 4.2 µM, active compounds read low] (inactive) |
| Cc1noc(C)c1S(=O)(=O)N(C)C[C@@H]1OCCCC[C@H](C)Oc2ccc(NS(=O)(=O)c3ccc(Cl)cc3)cc2C(=O)N([C@H](C)CO)C[C@@H]1C | -11.5% [at 0.5 µM, active compounds read low] (inactive) |
| C[C@@H]1CCCCO[C@@H](CN(C)C(=O)Nc2cccc3ccccc23)[C@H](C)CN([C@H](C)CO)C(=O)c2cc(NS(=O)(=O)c3ccccc3)ccc2O1 | 28.6% [at 2.1 µM, active compounds read low] (inactive) |
| COc1ccc(NC(=O)Nc2ccc3c(c2)C(=O)N([C@@H](C)CO)C[C@@H](C)[C@@H](CN(C)CC2CCCCC2)OCCCC[C@@H](C)O3)cc1 | -9.76% [at 4.2 µM, active compounds read low] (inactive) |
| C[C@H]1CN([C@@H](C)CO)C(=O)c2cc(NS(=O)(=O)c3ccccc3)ccc2O[C@@H]1CN(C)Cc1ccc(Oc2ccccc2)cc1 | -20.4% [at 8 µM, active compounds read low] (inactive) |
| C[C@@H]1CN([C@@H](C)CO)C(=O)Cc2cc(NC(=O)CCC(F)(F)F)ccc2O[C@H]1CN(C)Cc1ccc(-c2ccccc2)cc1 | -2.75% [at 16 µM, active compounds read low] (inactive) |
| CCCNC(=O)Nc1ccc2c(c1)OC[C@H](C)N(Cc1ccc(-c3ccccn3)cc1)C[C@@H](C)[C@@H](OC)CN(C)C2=O | 60.3% (inactive) |
| O=S(=O)(c1ccccc1F)N1CC[C@@H]2[C@@H](CO)Nc3ccc(C4=CCCCC4)cc3[C@@H]21 | 10.3% [at 4.2 µM, active compounds read low] (inactive) |
| CN1c2ccc(-c3cccc(F)c3)cc2[C@@H]2[C@@H](CCN2C(=O)Cc2ccccc2)[C@@H]1CO | 21.5% (inactive) |
| C[C@H](CO)N1C[C@H](C)[C@@H](CN(C)S(=O)(=O)c2ccc(Cl)cc2)OCCCC[C@H](C)Oc2ccc(NS(=O)(=O)c3ccc(Cl)cc3)cc2C1=O | -14.4% [at 8 µM, active compounds read low] (inactive) |
| C[C@@H]1CN([C@H](C)CO)C(=O)Cc2cc(NC(=O)Nc3ccc(F)cc3)ccc2O[C@H]1CN(C)Cc1ccc(Cl)c(Cl)c1 | 19.8% [at 0.5 µM, active compounds read low] (inactive) |
| C[C@@H]1CCCCO[C@H](CN(C)Cc2ccc(C(F)(F)F)cc2)[C@H](C)CN([C@H](C)CO)C(=O)c2cc(NS(=O)(=O)c3cccs3)ccc2O1 | 29.1% [at 0.26 µM, active compounds read low] (inactive) |
| O=C(C[C@H]1CC[C@H]2[C@@H](COC[C@@H](O)CN2Cc2ccc(Oc3ccccc3)cc2)O1)N1CCCCC1 | 35% (inactive) |
| C[C@@H]1CCCCO[C@H](CN(C)Cc2ccc(C(F)(F)F)cc2)[C@H](C)CN([C@@H](C)CO)C(=O)c2cc(NS(=O)(=O)c3cccs3)ccc2O1 | -8.64% [at 0.5 µM, active compounds read low] (inactive) |
| C[C@@H]1CCCCO[C@@H](CN(C)Cc2ccc(C(F)(F)F)cc2)[C@@H](C)CN([C@@H](C)CO)C(=O)c2cc(NS(=O)(=O)c3ccccc3)ccc2O1 | 24.1% [at 0.26 µM, active compounds read low] (inactive) |
| C[C@@H]1CCCCO[C@@H](CN(C)Cc2ccc(C(F)(F)F)cc2)[C@@H](C)CN([C@@H](C)CO)C(=O)c2cc(NS(=O)(=O)c3ccc(F)cc3)ccc2O1 | -6.83% [at 16 µM, active compounds read low] (inactive) |
| COc1ccc(NC(=O)Nc2ccc3c(c2)CC(=O)N([C@H](C)CO)C[C@@H](C)[C@@H](CN(C)Cc2ccc(Oc4ccccc4)cc2)O3)cc1 | -8.95% [at 16 µM, active compounds read low] (inactive) |
| C[C@@H]1CCCCO[C@H](CN(C)Cc2ccc(Cl)c(Cl)c2)[C@H](C)CN([C@@H](C)CO)C(=O)c2cc(NC(=O)Nc3ccccc3)ccc2O1 | 4.55% (inactive) |
| O=C(Nc1ccc(Cl)c(Cl)c1)N[C@@H]1CC[C@H](CCn2cc(C3CCCCC3)nn2)O[C@H]1CO | -6.27% [at 16 µM, active compounds read low] (inactive) |
| C[C@@H]1CN([C@H](C)CO)S(=O)(=O)c2ccc(C#CC3CCCC3)cc2O[C@@H]1CN(C)C(=O)Cc1ccncc1 | 16.7% [at 0.5 µM, active compounds read low] (inactive) |
| C[C@@H]1CCCCO[C@H](CN(C)Cc2ccc(C(F)(F)F)cc2)[C@H](C)CN([C@H](C)CO)C(=O)c2cc(NS(=O)(=O)c3ccccc3)ccc2O1 | -11.2% (inactive) |
| COc1cccc(S(=O)(=O)N2CC[C@H]3[C@@H](CO)N(C)c4ccc(C#Cc5ccc(F)cc5)cc4[C@H]32)c1 | -17.2% (inactive) |
